# Laboratory results: ChEMBL document CHEMBL3988442, “University of Dundee, Small-Polar-MMV Screening Library” (2021)
# For some assays here: Entries with a potency or affinity are not part of this list.
# Tests used:
# [1] = target: T1, Methionyl-tRNA synthetase, putative (Leishmania donovani (strain BPK282A1)) (UniProt E9BF75); experiment: Leishmania donovani Methionine tRNA synthetase (LdMetRS):v7. Dose response assay; type: functional; set-up: conc 80 nM, time 150 minutes
# T1 sequence (whole entry): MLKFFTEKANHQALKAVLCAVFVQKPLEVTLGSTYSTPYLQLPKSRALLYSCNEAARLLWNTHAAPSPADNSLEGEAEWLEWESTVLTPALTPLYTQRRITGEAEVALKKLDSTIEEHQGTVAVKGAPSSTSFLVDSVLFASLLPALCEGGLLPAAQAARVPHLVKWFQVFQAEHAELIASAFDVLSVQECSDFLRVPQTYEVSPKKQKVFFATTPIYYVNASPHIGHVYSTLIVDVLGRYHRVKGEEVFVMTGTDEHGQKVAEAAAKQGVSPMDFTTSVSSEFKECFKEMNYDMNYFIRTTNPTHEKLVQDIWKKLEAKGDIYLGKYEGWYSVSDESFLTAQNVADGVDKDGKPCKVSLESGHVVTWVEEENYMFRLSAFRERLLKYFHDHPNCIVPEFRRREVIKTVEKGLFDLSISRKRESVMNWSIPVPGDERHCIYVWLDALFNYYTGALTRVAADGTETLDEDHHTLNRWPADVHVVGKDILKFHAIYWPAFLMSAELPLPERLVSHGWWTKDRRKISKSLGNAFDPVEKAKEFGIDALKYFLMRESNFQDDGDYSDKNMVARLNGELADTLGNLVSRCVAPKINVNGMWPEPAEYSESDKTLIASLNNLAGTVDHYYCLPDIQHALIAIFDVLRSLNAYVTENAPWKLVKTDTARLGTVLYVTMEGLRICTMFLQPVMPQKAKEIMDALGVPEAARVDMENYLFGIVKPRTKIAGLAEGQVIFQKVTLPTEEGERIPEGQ
# [2] = target: Protein translocase subunit SecA (Escherichia coli (strain K12)) (UniProt P10408); experiment: Assay to Identify E. coli SecA ATPase Inhibitors; type: functional; set-up: scale not given: direction of the effect not stated beside the values; details: 30 µM
# [3] = target: T2, Ubiquitin-activating enzyme e1, putative (Leishmania donovani (strain BPK282A1)) (UniProt E9BSI1); experiment: Leishmania donovani Ubiquitin Activating Enzyme (LdE1); type: functional; set-up: scale not given: direction of the effect not stated beside the values; details: 30 µM
# T2 sequence (whole entry): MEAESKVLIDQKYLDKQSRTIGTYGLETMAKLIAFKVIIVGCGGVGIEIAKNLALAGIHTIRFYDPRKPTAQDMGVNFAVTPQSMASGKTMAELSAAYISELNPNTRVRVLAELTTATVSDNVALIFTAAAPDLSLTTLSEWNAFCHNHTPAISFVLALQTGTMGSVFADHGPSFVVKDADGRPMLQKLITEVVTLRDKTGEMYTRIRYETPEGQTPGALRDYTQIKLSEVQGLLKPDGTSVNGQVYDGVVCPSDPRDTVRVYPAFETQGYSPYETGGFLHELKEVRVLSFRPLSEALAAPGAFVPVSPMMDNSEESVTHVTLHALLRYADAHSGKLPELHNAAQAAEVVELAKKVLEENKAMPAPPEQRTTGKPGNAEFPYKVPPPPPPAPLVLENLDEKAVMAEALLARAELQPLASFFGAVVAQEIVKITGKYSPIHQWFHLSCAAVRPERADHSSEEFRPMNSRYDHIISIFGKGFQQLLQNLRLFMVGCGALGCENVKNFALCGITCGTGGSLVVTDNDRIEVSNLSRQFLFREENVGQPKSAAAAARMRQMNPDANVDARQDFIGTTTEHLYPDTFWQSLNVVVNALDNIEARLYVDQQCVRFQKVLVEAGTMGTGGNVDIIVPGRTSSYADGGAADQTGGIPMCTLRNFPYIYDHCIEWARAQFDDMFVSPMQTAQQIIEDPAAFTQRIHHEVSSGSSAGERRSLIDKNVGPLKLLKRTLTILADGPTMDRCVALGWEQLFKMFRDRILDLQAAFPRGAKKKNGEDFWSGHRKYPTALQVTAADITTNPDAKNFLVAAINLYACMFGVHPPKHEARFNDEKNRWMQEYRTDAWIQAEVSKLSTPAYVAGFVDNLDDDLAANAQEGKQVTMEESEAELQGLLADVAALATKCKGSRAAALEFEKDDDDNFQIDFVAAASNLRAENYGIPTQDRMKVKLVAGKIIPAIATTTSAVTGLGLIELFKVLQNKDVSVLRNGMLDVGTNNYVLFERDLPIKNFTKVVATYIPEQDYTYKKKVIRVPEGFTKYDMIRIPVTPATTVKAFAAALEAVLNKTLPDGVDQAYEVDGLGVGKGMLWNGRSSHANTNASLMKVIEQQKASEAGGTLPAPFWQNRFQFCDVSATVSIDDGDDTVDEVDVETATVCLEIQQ
# [4] = target: T3, Aspartate--tRNA(Asp/Asn) ligase (Mycobacterium tuberculosis (strain ATCC 25618 / H37Rv)) (UniProt P9WFW3); experiment: Assay for Asp RNA synthetase-1 from Mycobacterium tuberculosis; type: functional; set-up: scale not given: direction of the effect not stated beside the values; details: 30 µM; further: in the data most compounds retested in dose-response had high values
# T3 sequence (whole entry): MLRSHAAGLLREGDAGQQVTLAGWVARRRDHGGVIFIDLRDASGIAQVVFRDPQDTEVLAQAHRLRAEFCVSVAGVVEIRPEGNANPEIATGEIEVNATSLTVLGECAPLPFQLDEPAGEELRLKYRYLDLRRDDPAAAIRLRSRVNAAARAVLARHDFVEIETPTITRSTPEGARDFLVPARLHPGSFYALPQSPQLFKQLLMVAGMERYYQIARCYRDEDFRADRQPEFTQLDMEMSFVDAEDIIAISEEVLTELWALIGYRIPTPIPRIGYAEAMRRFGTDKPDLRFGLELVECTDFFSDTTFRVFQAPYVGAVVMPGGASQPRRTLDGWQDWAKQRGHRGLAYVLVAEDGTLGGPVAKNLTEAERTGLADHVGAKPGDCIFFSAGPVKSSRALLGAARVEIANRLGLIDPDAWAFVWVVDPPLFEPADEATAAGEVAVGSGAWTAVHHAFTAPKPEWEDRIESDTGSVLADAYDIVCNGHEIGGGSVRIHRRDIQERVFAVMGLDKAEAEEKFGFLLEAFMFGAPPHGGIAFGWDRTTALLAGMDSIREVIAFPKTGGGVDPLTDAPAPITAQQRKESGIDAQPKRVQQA
# [5] = target: AMP-activated protein kinase, AMPK (Homo sapiens) (UniProt P54646+O43741+P54619+Q9UGJ0+Q9Y478+Q13131+Q9UGI9); experiment: AMP-dependent Kinase enzyme assay. An in vitro enzyme assay that detects ADP turnover that is directly proportional to AMPK activity. This uses naive AMPK that is activated during the assay with MK-8722; type: functional; set-up: scale not given: direction of the effect not stated beside the values; details: 30 µM
# [6] = target: Sialic acid-binding Ig-like lectin 9 (Homo sapiens) (UniProt Q9Y336); experiment: Hs-Siglec9 ALPHAscreen SOP 20170721; set-up: scale not given: direction of the effect not stated beside the values; details: 10 µM
# Trypanosoma cruzi = experiment: Trypanosoma cruzi phosphomannomutase and mannose-1-phosphate guanylyltransferase assay; type: functional; set-up: scale not given: direction of the effect not stated beside the values; details: 10 µM
# [7] = target: T4, Arginase-2, mitochondrial (Homo sapiens) (UniProt P78540); experiment: in vitro enzyme assay to detect the production of urea directly proportional to the activity of Arginase II; type: functional; set-up: scale not given: in the data most compounds retested in dose-response had high values; details: 33.3 µM
# T4 sequence (whole entry): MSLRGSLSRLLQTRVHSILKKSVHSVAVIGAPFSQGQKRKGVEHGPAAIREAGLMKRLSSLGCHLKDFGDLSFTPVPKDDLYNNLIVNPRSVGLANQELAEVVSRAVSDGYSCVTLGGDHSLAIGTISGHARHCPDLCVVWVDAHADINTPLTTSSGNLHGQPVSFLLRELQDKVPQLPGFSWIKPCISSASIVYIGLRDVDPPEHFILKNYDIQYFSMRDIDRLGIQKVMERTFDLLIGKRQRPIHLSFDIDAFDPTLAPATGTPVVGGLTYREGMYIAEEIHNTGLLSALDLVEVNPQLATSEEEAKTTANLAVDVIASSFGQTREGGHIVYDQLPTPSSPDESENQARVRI
# [8] = target: T5, Proteasome subunit beta (Trypanosoma cruzi) (UniProt O96673); experiment: Trypanosoma cruzi proteasome chymotrypsin-like activity (TcProtChymo) assay.; type: functional; set-up: scale not given: in the data most compounds retested in dose-response had high values; details: 9.37 µM
# T5 sequence (whole entry): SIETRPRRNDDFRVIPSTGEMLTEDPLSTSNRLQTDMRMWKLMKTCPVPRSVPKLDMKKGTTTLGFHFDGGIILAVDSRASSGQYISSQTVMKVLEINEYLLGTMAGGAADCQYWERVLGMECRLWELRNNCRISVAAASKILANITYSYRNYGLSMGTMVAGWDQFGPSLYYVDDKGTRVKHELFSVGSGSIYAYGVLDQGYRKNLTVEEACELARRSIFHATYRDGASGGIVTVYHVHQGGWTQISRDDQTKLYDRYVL
# Homo sapiens = organism: Homo sapiens; experiment: To identify inhibition of the IFN signalling (Jak-Stat) pathway via expression of an eGFP reporter gene under the control of an IFN-stimulated response element (ISRE) containing MxA promoter.; type: functional; set-up: scale not given: direction of the effect not stated beside the values; details: 30 µM
# [9] = target: Shiga toxin 2 (Escherichia coli O157:H7) (UniProt P09385+P09386); experiment: E. coli 0.157:H7 Shiga Toxin SOP - stx2 screening assay; type: functional; set-up: scale not given: direction of the effect not stated beside the values; details: 30 µM
# [10] = target: T6, Tyrosyl-tRNA synthetase, putative (Trypanosoma cruzi (strain CL Brener)) (UniProt Q4DSP6); experiment: Trypanosoma cruzi tyrosyl tRNA synthetase (TcYRS) _High Tyrosine SOP; type: functional; set-up: scale not given: in the data most compounds retested in dose-response had high values; details: 30 µM
# T6 sequence (whole entry): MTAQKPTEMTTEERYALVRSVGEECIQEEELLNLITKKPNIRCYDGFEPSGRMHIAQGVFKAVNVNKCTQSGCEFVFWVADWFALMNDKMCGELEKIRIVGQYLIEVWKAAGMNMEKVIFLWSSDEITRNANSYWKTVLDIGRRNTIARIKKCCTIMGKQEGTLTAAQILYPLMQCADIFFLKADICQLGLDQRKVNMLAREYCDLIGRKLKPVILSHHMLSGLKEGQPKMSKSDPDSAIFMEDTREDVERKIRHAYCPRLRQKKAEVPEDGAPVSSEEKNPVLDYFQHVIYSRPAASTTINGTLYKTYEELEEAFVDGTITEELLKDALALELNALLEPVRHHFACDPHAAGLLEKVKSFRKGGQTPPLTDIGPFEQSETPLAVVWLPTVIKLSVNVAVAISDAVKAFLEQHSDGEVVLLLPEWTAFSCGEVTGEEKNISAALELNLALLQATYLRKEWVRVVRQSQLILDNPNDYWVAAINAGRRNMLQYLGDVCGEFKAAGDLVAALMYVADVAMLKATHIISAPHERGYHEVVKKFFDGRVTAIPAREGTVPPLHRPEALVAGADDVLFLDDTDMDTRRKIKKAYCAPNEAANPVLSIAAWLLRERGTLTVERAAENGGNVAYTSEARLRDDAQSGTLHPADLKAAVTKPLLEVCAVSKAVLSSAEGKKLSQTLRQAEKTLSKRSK
# [11] = target: T6, Tyrosyl-tRNA synthetase, putative (Trypanosoma cruzi (strain CL Brener)); experiment: Trypanosoma cruzi tyrosyl tRNA synthetase (TcYRS) SOP; type: functional; set-up: scale not given: direction of the effect not stated beside the values; details: 30 µM
# [12] = target: Chromo domain-containing protein 1 (Saccharomyces cerevisiae (strain ATCC 204508 / S288c) (Baker's yeast)) (UniProt P32657); experiment: ScCHD-1 Enzyme Inhibition Assay; type: functional; set-up: scale not given: in the data most compounds retested in dose-response had high values; details: 30 µM
# Sequence of Chromo domain-containing protein 1 (Saccharomyces cerevisiae (strain ATCC 204508 / S288c) (Baker's yeast)) (P32657 whole entry, the tested form may be a part): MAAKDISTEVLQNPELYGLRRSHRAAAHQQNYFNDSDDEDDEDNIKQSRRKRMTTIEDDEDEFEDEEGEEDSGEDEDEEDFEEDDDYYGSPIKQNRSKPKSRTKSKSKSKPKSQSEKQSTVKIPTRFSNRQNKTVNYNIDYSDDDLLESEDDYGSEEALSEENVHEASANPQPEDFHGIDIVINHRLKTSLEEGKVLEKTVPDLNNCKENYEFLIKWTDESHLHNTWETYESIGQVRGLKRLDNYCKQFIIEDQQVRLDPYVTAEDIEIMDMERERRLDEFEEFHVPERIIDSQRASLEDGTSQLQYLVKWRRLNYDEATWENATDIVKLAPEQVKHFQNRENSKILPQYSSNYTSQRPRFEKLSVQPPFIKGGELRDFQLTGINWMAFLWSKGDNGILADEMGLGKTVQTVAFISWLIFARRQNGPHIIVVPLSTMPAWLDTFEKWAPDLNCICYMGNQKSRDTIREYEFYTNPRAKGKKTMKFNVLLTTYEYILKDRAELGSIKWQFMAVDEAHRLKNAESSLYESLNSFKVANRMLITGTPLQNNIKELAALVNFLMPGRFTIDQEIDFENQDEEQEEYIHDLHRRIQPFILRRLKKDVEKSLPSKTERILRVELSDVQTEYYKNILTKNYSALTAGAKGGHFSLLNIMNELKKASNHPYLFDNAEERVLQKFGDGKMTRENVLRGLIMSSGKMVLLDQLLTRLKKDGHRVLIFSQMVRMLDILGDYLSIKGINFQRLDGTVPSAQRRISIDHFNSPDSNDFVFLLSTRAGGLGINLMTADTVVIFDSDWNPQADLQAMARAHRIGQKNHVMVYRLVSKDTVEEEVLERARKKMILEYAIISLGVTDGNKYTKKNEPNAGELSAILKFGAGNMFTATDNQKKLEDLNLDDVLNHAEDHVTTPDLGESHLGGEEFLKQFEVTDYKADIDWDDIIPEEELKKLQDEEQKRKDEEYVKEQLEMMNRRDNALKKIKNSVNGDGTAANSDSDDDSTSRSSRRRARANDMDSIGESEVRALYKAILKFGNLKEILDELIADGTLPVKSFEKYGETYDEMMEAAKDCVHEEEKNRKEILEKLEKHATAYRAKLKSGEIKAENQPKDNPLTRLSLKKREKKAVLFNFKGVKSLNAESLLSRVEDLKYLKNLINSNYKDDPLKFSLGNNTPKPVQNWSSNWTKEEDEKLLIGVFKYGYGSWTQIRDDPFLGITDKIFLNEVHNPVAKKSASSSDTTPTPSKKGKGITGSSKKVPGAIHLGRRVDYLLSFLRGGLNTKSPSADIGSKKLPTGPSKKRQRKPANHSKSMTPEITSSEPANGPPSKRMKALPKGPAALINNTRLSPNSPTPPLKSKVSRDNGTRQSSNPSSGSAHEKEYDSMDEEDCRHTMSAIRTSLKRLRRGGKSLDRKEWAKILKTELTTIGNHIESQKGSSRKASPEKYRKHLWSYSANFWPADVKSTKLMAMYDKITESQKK
# Sequence of Sialic acid-binding Ig-like lectin 9 (Homo sapiens) (Q9Y336 whole entry): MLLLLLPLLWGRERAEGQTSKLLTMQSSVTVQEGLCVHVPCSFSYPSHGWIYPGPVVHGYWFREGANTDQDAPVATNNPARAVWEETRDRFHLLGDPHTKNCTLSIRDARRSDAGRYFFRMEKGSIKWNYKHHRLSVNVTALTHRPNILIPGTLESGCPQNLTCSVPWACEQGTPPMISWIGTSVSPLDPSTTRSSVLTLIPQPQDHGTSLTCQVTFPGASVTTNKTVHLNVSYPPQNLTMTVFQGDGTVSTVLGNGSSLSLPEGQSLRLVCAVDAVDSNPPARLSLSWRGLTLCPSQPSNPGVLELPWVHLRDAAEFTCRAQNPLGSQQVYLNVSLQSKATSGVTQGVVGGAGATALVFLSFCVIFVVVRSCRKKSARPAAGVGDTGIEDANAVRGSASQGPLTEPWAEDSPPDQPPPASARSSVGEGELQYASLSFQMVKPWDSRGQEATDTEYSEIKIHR
# Sequence of Protein translocase subunit SecA (Escherichia coli (strain K12)) (P10408 whole entry): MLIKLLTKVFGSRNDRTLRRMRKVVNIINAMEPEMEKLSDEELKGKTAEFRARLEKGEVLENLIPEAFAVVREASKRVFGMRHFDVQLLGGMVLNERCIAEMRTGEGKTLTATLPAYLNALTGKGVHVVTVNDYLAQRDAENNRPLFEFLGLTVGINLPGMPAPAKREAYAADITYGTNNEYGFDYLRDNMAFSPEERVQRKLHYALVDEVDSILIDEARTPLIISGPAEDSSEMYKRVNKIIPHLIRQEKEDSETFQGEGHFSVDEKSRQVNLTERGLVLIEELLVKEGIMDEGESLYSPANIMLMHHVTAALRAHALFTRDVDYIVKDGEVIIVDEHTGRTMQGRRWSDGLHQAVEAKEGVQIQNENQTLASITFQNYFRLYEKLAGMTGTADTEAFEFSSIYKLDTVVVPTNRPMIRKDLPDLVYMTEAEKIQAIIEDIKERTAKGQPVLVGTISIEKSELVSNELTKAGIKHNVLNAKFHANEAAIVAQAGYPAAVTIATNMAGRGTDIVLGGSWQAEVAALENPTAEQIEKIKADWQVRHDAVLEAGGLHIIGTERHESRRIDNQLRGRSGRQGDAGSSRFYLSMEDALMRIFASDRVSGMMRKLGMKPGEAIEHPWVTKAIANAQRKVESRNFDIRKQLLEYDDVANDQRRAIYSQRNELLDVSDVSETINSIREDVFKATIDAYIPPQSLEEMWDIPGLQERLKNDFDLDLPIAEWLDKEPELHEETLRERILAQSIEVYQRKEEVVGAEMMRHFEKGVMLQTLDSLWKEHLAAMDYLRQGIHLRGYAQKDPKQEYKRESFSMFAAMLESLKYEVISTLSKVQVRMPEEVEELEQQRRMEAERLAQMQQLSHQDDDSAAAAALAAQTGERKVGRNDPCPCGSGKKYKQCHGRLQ
compound,measurement,setting,value
COc1cccc(CC(C)NC(=O)NCc2ccn(C)c2)c1 (centres undefined),PXC50,[1]; MAX_EFFECT 39.40455342,< 4
same,PXC50,[1]; MAX_EFFECT 41.30434783,< 4
same,PXC50,[1]; MAX_EFFECT 46.2585034,< 4
Cc1nc(N2C[C@@H]3CCN(C)[C@@H]3C2)c2ccsc2n1,PXC50,[1]; MAX_EFFECT 4.081632653,< 4
same,PXC50,[1]; MAX_EFFECT 6.313131313,< 4
CCN(CCc1ccccc1)Cn1nc(C)c2c(C)onc2c1=O,Percent Effect,[2],-5.66%
same,Percent Effect,[3],-8.11%
same,Percent Effect,[4],5.17%
same,Percent Effect,[5],-13.6%
same,Percent Effect,[6],25.2%
same,Percent Effect,Trypanosoma cruzi,3.68%
same,Percent Effect,[7],-3.21%
same,Percent Effect,[8],7.75%
same,Percent Effect,Homo sapiens,5.78%
same,Percent Effect,[9],16%
same,Percent Effect,[10],9.36%
same,Percent Effect,[11],23.5%
same,Percent Effect,[12],-14.1%
Cn1cc(N2C(=O)CC[C@@H]3[C@H]2CCN3Cc2ccncc2)cn1,Percent Effect,[2],-1.29%
same,Percent Effect,[3],2.67%
same,Percent Effect,[4],-1.89%
same,Percent Effect,[5],-2.47%
same,Percent Effect,[6],5.41%
same,Percent Effect,Trypanosoma cruzi,-0.193%
same,Percent Effect,[7],-56.1%
same,Percent Effect,[8],9.06%
same,Percent Effect,Homo sapiens,-8.54%
same,Percent Effect,[9],-20.8%
same,Percent Effect,[10],5.21%
same,Percent Effect,[11],12.5%
same,Percent Effect,[12],-7.17%
Cn1cc(C(=O)N2CC[C@@H]3[C@@H]2CCN3Cc2cccnc2)cn1,Percent Effect,[2],-4.7%
same,Percent Effect,[3],8.11%
same,Percent Effect,[4],1.51%
same,Percent Effect,[5],4.43%
same,Percent Effect,[6],1.46%
same,Percent Effect,Trypanosoma cruzi,-2.83%
same,Percent Effect,[7],0.955%
same,Percent Effect,[8],17.7%
same,Percent Effect,Homo sapiens,-13.9%
same,Percent Effect,[9],-2.5%
same,Percent Effect,[10],3.24%
same,Percent Effect,[11],12.8%
same,Percent Effect,[12],0.704%
